# Among all 69,000 compounds or so, about 1,000 (1.4%) showed an effect of 50% or more. The list comes from a sample in which strong results are over-represented; it also holds similar structures and randomly drawn compounds.
# System: Leishmania donovani
# Assay: Leishmania intramacrophage assay
# Assay type: functional, organism-based
# Set-up: scale not given: in the data most compounds retested in dose-response had high values
smiles,measurement,setting,value
CC(C)n1cc(N2CC(C(=O)N3CCN(C)CC3)CC2=O)cn1 (stereo unspecified),Percent Effect,"30.3 µM, […]",26.64%
O=C(c1cncc(Br)c1)N1CCCc2ccc(F)cc21,Percent Effect,"30.3 µM, […]",14.67%
CCc1c(C)nn(CC(=O)NC(C(=O)O)c2c(C)n[nH]c2C)c1C (stereo unspecified),Percent Effect,"30.3 µM, […]",12.75%
Cc1ccc(CN(C)Cc2cc(C3CC3)[nH]n2)c(O)n1,Percent Effect,"30.3 µM, […]",5.894%
Cc1nn(C)cc1S(=O)(=O)N[C@@H]1CC[C@@H](n2ccnc2C)[C@@H]1O,Percent Effect,"30.3 µM, […]",-29.93%
CN1CCC/C1=N\S(=O)(=O)c1ccc(NC(=O)c2ccco2)cc1,Percent Effect,30 µM,-21.5%
CCNC(=O)[C@@H]1C[C@H](NC(=O)c2cncnc2C)CN1Cc1ccsc1,Percent Effect,"30.3 µM, […]",37.2%
CCNC(=O)[C@@H]1C[C@@H](NC(=O)c2cnc[nH]c2=O)CN1Cc1ccsc1,Percent Effect,"30.3 µM, […]",54.56%
CCNC(=O)[C@@H]1C[C@@H](NC(=O)c2cccnc2O)CN1Cc1ccsc1,Percent Effect,"30 µM, 30.03 µM",19.61%
CC(=O)Cn1ncc(N2CCOCC2)cc1=O,Percent Effect,"30.3 µM, […]",4.61%
CC(=O)Nc1ccc(CN2CCCC(c3cc4ncccc4[nH]3)C2)cc1 (stereo unspecified),Percent Effect,"30.3 µM, […]",40.95%
Fc1ccc(CN2CCCC(c3cc4ncccc4[nH]3)C2)cc1 (stereo unspecified),Percent Effect,"30.3 µM, […]",-0.4017%
CCOc1ccc(CN2CCCC(c3cc4ncccc4[nH]3)C2)cc1 (stereo unspecified),Percent Effect,"30.3 µM, […]",54.07%
O=C(CC1NC(N2CCc3ccccc32)=NC1=O)Nc1ccc(Cl)cc1 (stereo unspecified),Percent Effect,"30.3 µM, […]",9.68%
Cc1nc(O)cc(CCNc2nccc(CCC(F)(F)F)n2)n1,Percent Effect,"30.3 µM, […]",19.16%
CC(Cn1ccnc1)NC(=O)N1CCN(Cc2ccncc2)CC1 (stereo unspecified),Percent Effect,30 µM,-0.977%
CC(Cn1ccnc1)NC(=O)N1CCN(Cc2ccsc2)CC1 (stereo unspecified),Percent Effect,30 µM,56.49%
CC(Cn1cccn1)NC(=O)N1CCN(Cc2ccsc2)CC1 (stereo unspecified),Percent Effect,"30.3 µM, […]",0.9675%
CN1C(=O)CC(C(=O)O)C12CCN(c1ccc3c(n1)CCCC3)CC2 (stereo unspecified),Percent Effect,"30.3 µM, […]",21.03%
CCn1ncnc1C(C)NC(=O)C1CCN(C(=O)COC)CC1 (stereo unspecified),Percent Effect,"30 µM, 30.03 µM",54.19%
CCn1ncnc1C(C)NC(=O)C1CCN(C2CCCCC2)CC1 (stereo unspecified),Percent Effect,"30.3 µM, […]",10.97%
CCn1ncnc1C(C)NC(=O)C1CCN(C(C)C)CC1 (stereo unspecified),Percent Effect,"30 µM, 30.03 µM",5.618%
CC(=O)NC(C)(C)C(=O)Nc1ncc(Cc2ccc(C)c(F)c2)s1,Percent Effect,"30 µM, 30.03 µM",11.96%
Cc1nn(C)c(C)c1-c1ccnc(N(C)Cc2noc(C(C)C)n2)n1,Percent Effect,"30.3 µM, […]",46.51%
Cc1nn(C)cc1-c1ccnc(N(C)Cc2noc(C(C)C)n2)n1,Percent Effect,"30.3 µM, […]",19.89%
Cc1nn(C)c(C)c1-c1ccnc(N(C)Cc2nc(C(C)C)no2)n1,Percent Effect,"30.3 µM, […]",52.75%
CCc1nc(CN(C)C2CCN(CCC(=O)N3CCCCC3)C2)no1 (stereo unspecified),Percent Effect,"30.3 µM, […]",22.94%
Fc1cnc(N2CCn3cc(CNc4ccccn4)nc3C2)nc1.O=C(O)C(F)(F)F.O=C(O)C(F)(F)F,Percent Effect,"30 µM, 30.03 µM",-20.21%
O=C(Cc1ccc(F)cc1)N1CCn2cc(Cn3cccn3)nc2C1.O=C(O)C(F)(F)F,Percent Effect,"30 µM, 30.03 µM",-23.45%
O=C(O)C(F)(F)F.O=C(c1ccc[nH]1)N1CCn2cc(Cn3cccn3)nc2C1,Percent Effect,"30.3 µM, […]",51.47%
O=C(O)C(F)(F)F.O=C(c1ccc[nH]1)N1CCn2cc(CN3CCCC3)nc2C1,Percent Effect,"30 µM, 30.03 µM",-3.456%
Cc1cc2nc(C(C)C)cc(N3CCC(N(C)C)C3)n2n1 (stereo unspecified),Percent Effect,"30.3 µM, […]",15.59%
COc1cccc(Nc2nc(-c3ccncc3)nc3c2CNCC3)c1.Cl,Percent Effect,"30.3 µM, […]",63.42%
O=c1[nH]ncc(NCCOc2ccc3c(c2)OCO3)c1Cl,Percent Effect,"30.3 µM, […]",33.23%
Cc1cc(N2CCC(O)CC2)nc(C)n1,Percent Effect,"30.3 µM, […]",1.581%
CC1(C(=O)NC2CCCC2)CCCN(c2ncccn2)C1 (stereo unspecified),Percent Effect,"30.3 µM, […]",2.815%
CNS(=O)(=O)c1ccc(CNC(=O)N(C)CC(C)C)cc1,Percent Effect,"30.3 µM, […]",72.03%
Cc1ccc(C(=O)N2Cc3c(CN(C)C)nn(C)c3C2)cc1C.O=C(O)C(F)(F)F,Percent Effect,"30.3 µM, […]",35.58%
CN(C)CC1(O)CCCN(c2nc(-c3ccccc3)no2)CC1 (stereo unspecified),Percent Effect,"30.3 µM, […]",31.64%
O=C(COCCOc1ccccc1)NC1CCN(c2ncccn2)CC1,Percent Effect,"30.3 µM, […]",21.86%
CCN1CCCC(O)(CNCc2ccncc2)C1 (stereo unspecified),Percent Effect,"30.3 µM, […]",-12.57%
Cc1ccsc1CN(c1nc(CCN)nc2ccccc12)C1CC1,Percent Effect,"30.3 µM, […]",40.33%
Cc1cc(C(=O)N2C[C@@H]3[C@@H](CN(C)CCc4ccccn4)[C@@H]3C2)c(C)o1,Percent Effect,"30.3 µM, […]",-26.53%
Cc1cnc(C)c(N2CCCC(CO)(Cc3cccc(Cl)c3)C2)n1 (stereo unspecified),Percent Effect,"30.3 µM, […]",-33.57%
COc1ccc(CN2C[C@@H](CN(C)C)[C@@H](CO)C2)cc1CN1CCCC1,Percent Effect,"30.3 µM, […]",7.971%
Cn1cc(C2CC(=O)NC23CCN(C(=O)c2cccnc2)CC3)cn1.O=C(O)C(F)(F)F (stereo unspecified),Percent Effect,"30.3 µM, […]",56.16%
O=c1[nH]nc(CNCc2ccc(OC34CCCN(CC3)C4)cc2)[nH]1 (stereo unspecified),Percent Effect,"30.3 µM, […]",39.69%
CN(C)C[C@@H]1CN(Cc2ccccc2C#N)C[C@@H]1CO,Percent Effect,"30.3 µM, […]",-11.66%
O=C(C1CCCO1)N1CCc2onc(-c3ccc(Cl)cc3)c2C1 (stereo unspecified),Percent Effect,"30.3 µM, […]",-19.46%
CCc1c(-c2ccccc2)nc2c(c(C)c(C)n2CCN(C)C)c1N,Percent Effect,"30.3 µM, […]",100.7%
CO[C@H]1[C@@H]2CC[C@H]1CN(c1nc(C)nc3ccsc13)C2,Percent Effect,"30.3 µM, […]",34.92%
Cc1cc(C(=O)NC2CC(=O)N(C(C)C)C2=O)c(C)n1C(C)C (stereo unspecified),Percent Effect,"30.3 µM, […]",19.34%
O=C(O)C1CN(c2cncc(Cc3ccccc3F)n2)C1,Percent Effect,"30.3 µM, […]",17.92%
CCC(CNc1ncnc2oc(C)nc12)Cc1ccccc1 (stereo unspecified),Percent Effect,"30.3 µM, […]",45.54%
C[C@H](NC(=O)c1cnc(-c2ccccc2)nc1O)C(N)=O,Percent Effect,"30.3 µM, […]",12.89%
CC(C)(C)OC(=O)N[C@@H]1C[C@@H](O)CN(C(=O)c2cccc(F)c2)C[C@H]1O,Percent Effect,"30.3 µM, […]",29.87%
CCNC(=O)[C@@H]1C[C@@H](N)CN1Cc1ccc(Sc2ccc(C)cc2)o1,Percent Effect,"30.3 µM, […]",97.85%
Cc1ccsc1CN1CC2(CCN(C(=O)C3CC3)CC2)CC1C(=O)O (stereo unspecified),Percent Effect,"30.3 µM, […]",49%
Cc1noc(C)c1CN1CCOCC12CCN(c1ncccn1)CC2.O=C(O)C(F)(F)F,Percent Effect,"30.3 µM, […]",49.21%
CN(C)c1cc(CNC(=O)c2ccc(F)cc2F)ccn1,Percent Effect,"30 µM, 30.03 µM",42.64%
CCc1nc(CN(C)CC(=O)NC(C)C)cs1,Percent Effect,"30.3 µM, […]",35.21%
CCCc1cc(C(=O)NC(C)c2ccccc2)n(C)n1 (stereo unspecified),Percent Effect,"30.3 µM, […]",52.97%
CCCc1cc(C(=O)N[C@@H](CO)[C@@H](O)c2ccccc2)n(C)n1,Percent Effect,"30.3 µM, […]",0.7938%
CCCc1cc(C(=O)N[C@H](C)[C@@H](O)c2ccc(O)cc2)n(C)n1,Percent Effect,"30.3 µM, […]",13.63%
CN(Cc1ccco1)C(=O)NCc1ccnc(SC(C)(C)C)c1,Percent Effect,"30.3 µM, […]",10.46%
CCn1cc(CNCc2ccc(C(=O)OC)cc2)c(C)n1,Percent Effect,"30.3 µM, […]",-10.67%
CN(C)CC1(O)CCCN(C(=O)Cc2ccc(Cl)c(Cl)c2)C1 (stereo unspecified),Percent Effect,"30.3 µM, […]",-2.799%
Cc1nc(CN2CCc3nc(N4CCCC4)nc(NC(C)C)c3C2)cs1,Percent Effect,"30.3 µM, […]",51.28%
CC(C)Nc1nc(N2CCCC2)nc2c1CN(C)CC2,Percent Effect,"30.3 µM, […]",20.69%
CC(C)Nc1nc(N2CCCC2)nc2c1CN(C(C)C)CC2,Percent Effect,"30 µM, 30.03 µM",-2.181%
CC(C)Nc1nc(N2CCCC2)nc2c1CN(c1ncc(F)cn1)CC2,Percent Effect,"30.3 µM, […]",60.7%
CCC(C)N1CCc2nc(N3CCCC3)nc(NC(C)C)c2C1 (stereo unspecified),Percent Effect,"30.3 µM, […]",35.6%
Cc1nc(CN2CCc3nc(NC(C)C)nc(C)c3C2)cs1,Percent Effect,"30.3 µM, […]",4.033%
O=C(OCc1cccs1)c1cccc(C(=O)N2CCCC2)n1,Percent Effect,"30.3 µM, […]",3.746%
Cn1cc(-c2ncc3c(c2C(=O)O)CCN(Cc2ccco2)C3)cn1.O=C(O)C(F)(F)F,Percent Effect,"30.3 µM, […]",10.3%
Cc1ccc(C(=O)NCc2ccnc(N(C)C)c2)c(C)c1,Percent Effect,"30.3 µM, […]",24.48%
O=C(c1ccccn1)N1CCCC(c2ncncc2-c2ccncc2)C1 (stereo unspecified),Percent Effect,"30.3 µM, […]",-13.38%
O=C(O)C(F)(F)F.O=C1NCC[C@]12CN(CC1CCOCC1)C[C@H]2c1ccccc1,Percent Effect,"30.3 µM, […]",7.927%
Cc1cccc(CNC(=O)c2cccnc2N)c1,Percent Effect,"30.3 µM, […]",26.02%
Nc1ncccc1C(=O)NCc1cccc(Br)c1,Percent Effect,"30.3 µM, […]",45.5%
COc1cccc(CNC(=O)c2cccnc2N)c1,Percent Effect,"30.3 µM, […]",50.32%
COc1ccc(C(=O)NS(=O)(=O)c2cc(Cl)sc2Cl)cc1OC(F)F,Percent Effect,"30.3 µM, […]",16.5%
CCn1cc(NC(=O)NCC(c2ccsc2)N(C)C)cn1 (stereo unspecified),Percent Effect,30 µM,19.68%
COc1ccc(CC(=O)N2CCCC(n3cccn3)C2)cc1F (stereo unspecified),Percent Effect,30 µM,5.405%
CNC(=O)c1sccc1S(=O)(=O)Nc1ccc(C)cc1,Percent Effect,"30.3 µM, […]",8.63%
CN1CCOC(CN(C(=O)Cc2ccccc2F)c2nccs2)C1 (stereo unspecified),Percent Effect,"30 µM, 30.03 µM",-6.347%
c1ccc(Cc2nc(CN3CCCC3Cn3cncn3)cs2)cc1 (stereo unspecified),Percent Effect,30 µM,-0.1933%
Cc1ccc2nc(C3CCCN3Cc3csc(C)n3)[nH]c2c1 (stereo unspecified),Percent Effect,"30.3 µM, […]",32.46%
Cc1ccc2nc(C3CCCN3Cc3scnc3C)[nH]c2c1 (stereo unspecified),Percent Effect,"30.3 µM, […]",25.37%
Cc1ccc2nc(C3CCCN3Cc3cccc(CCN)c3)[nH]c2c1 (stereo unspecified),Percent Effect,"30.3 µM, […]",54.52%
O=C1NCCN(Cc2ccoc2)C1CC(=O)N1CCc2sccc2C1 (stereo unspecified),Percent Effect,"30.3 µM, […]",23.18%
CN(CC(=O)NC1(C)CCS(=O)(=O)C1)Cc1ccc(Br)cc1 (stereo unspecified),Percent Effect,30 µM,-0.9039%
CN(C)C(=O)CN1CCC2(COCc3cnc(-c4ccccc4)nc32)C1 (stereo unspecified),Percent Effect,"30.3 µM, […]",31.1%
O=C(O)C(F)(F)F.c1cnc(N2CCC3(COCc4cnc(-c5cccnc5)nc43)C2)nc1 (stereo unspecified),Percent Effect,"30 µM, 30.03 µM",17.52%
CN(C)C(=O)CN1CCC2(COCc3cnc(-c4cccnc4)nc32)C1.O=C(O)C(F)(F)F.O=C(O)C(F)(F)F (stereo unspecified),Percent Effect,"30.3 µM, […]",71.1%
CN(C)C1CCN(C(=O)c2cccc(S(=O)(=O)NCC3(C)COC3)c2)C1 (stereo unspecified),Percent Effect,"30.3 µM, […]",28.53%
Cn1nccc1CN1CCCC(COc2ccccc2F)C1 (stereo unspecified),Percent Effect,"30.3 µM, […]",53.5%
CC(C)n1c(C2CCCN(Cc3ccnn3C)C2)nc2ccccc21 (stereo unspecified),Percent Effect,"30 µM, 30.03 µM",7.956%
CCn1cc(CN2CCCC(COc3ccccc3F)C2)cn1 (stereo unspecified),Percent Effect,"30.3 µM, […]",32.99%
COc1ccc(CN2Cc3[nH]nc(C(=O)N(C)C)c3C2)cc1,Percent Effect,"30.3 µM, […]",5.856%
COCCN(C)Cc1ccc(OC)c(OC(F)F)c1,Percent Effect,"30 µM, 30.03 µM",7.354%
CCN(Cc1nccs1)Cc1cc(Cl)ccc1OC,Percent Effect,"30.3 µM, […]",-1.846%
CCN(CCS(=O)(=O)c1ccc(Cl)cc1)Cc1ccc(OC)c(OC)c1,Percent Effect,"30.3 µM, […]",54.72%
COc1ccc(CN(C)CCS(=O)(=O)c2ccc(Cl)cc2)cc1OC,Percent Effect,"30.3 µM, […]",56.02%
COc1ccc(CCN(C)CCS(=O)(=O)c2ccc(Cl)cc2)cc1OC,Percent Effect,"30.3 µM, […]",7.861%
COc1ccc(CCCN(C)C(=O)c2cc(Cl)c[nH]2)cc1OC,Percent Effect,"30.3 µM, […]",32.32%

# Source: ChEMBL document CHEMBL3988442, “University of Dundee, Small-Polar-MMV Screening Library” (2021)
